High-throughput results deposited in PubChem by National Center for Advancing Translational Sciences (NCATS).
Hits are enriched below; roughly 6.2% of the tested compounds scored in any of these assays.
KB-V1 MDR tox: KB-V1 MDR subline cytotoxicity. AID 1347076. KB-V1 MDR cells viability, CellTiter-Glo, 72 h. Potency, µM (titrated, usually from 46.1 µM), most hits filed as cytotoxic. 400,000 compounds, 3.4% hits; note: % is set by controls: 0 for no effect and ±100 for the full control effect; nearly all actives have a fitted effect of over 60% in size
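Readout: CellTiter-Glo luminescence, 10 min after addition. Cells: KB-V1 MDR subline, 72 h at 37 degrees C with compound. Analysis: corrected, normalized data fitted to concentration-effect curves.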
ATXN viability: viability counter-screen for ATXN expression inhibitors | Potency, µM (series often up to 56.7 µM), most hits filed as cytotoxic | S2 cells (HEK-293 line with an ATXN2-luciferase reporter) viability, CellTiter-Fluor protease fluorescence, 24 h | 400,000 compounds, 0.49% hits; note: nearly all actives have a fitted effect of over 40% in size
HT1080 IDH1KD tx: kills HT-1080 cells with IDH1 knockdown; Potency, µM (doses to about 46.1 µM), without a hit: at the highest dose activity, negative = toxicity, most hits filed as cytotoxic; HT-1080 IDH1 knockdown viability, ATP luminescence, 48 h; AID 686971; 360,000 compounds, 2% hits;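 note: 0% = DMSO wells and -100% = cell-free medium wells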
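% activity derives from luminescence (CellTiter-Glo), normalised to DMSO and no-cell wells. HT-1080-IDH1KD cells, 750/well, had 48 h compound exposure at 37 °C.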
HT1080-NT tox: kills 2HG-producing HT-1080-NT fibrosarcoma cells | AID 686970 | HT-1080-NT fibrosarcoma viability, CellTiter-Glo ATP luminescence, 48 h | 360,000 compounds, 1.6% hits | Potency, µM (top dose mostly 46.1 µM), for the others: at the top dose activity, negative = less viability, usual class: cytotoxic;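 note: NT is the 2HG producing partner of a matched IDH1 knockdown line; 0% = DMSO-treated cells and -100% = media-only wells without cells; nearly all actives have a fitted effect of over 55% in size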
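750 cells/well, RPMI + 5% FBS; 2 h settle, compound pin-transfer, 48 h at 37 degrees C. CellTiter-Glo 10 min RT, luminescence. Normalized to DMSO and media-only wells.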
KB-3-1 tox: KB-3-1 parental cell cytotoxicity; KB-3-1 viability, CellTiter-Glo ATP luminescence, 72 h; Potency, µM (titrated, usually from 46.1 µM), usual class: cytotoxic; 400,000 compounds, 1.4% hits; note: % is set by controls: 0 for no effect and ±100 for the full control effect; nearly all actives have a fitted effect of over 60% in size
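Cytotoxicity measured as CellTiter-Glo luminescence after 72 h at 37 C. Compound titrations were pinned onto drug-naive KB-3-1 parental adenocarcinoma cells grown in DMEM with 10% FBS, and normalized data fitted to concentration-response curves.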
ATXN2 expr inh: reduces ATXN2 reporter expression in HEK-293 cells | AID 1745845 | HEK-293 ATXN2-luciferase reporter, luminescence, 24 h | Potency, µM (doses to about 57 µM), inactives show at the highest dose activity change, negative = inhibition, actives largely listed as inhibitors | 360,000 compounds, 0.72% hits; note: % is set by controls: 0 for no effect and ±100 for the full control effect; nearly all actives have a fitted effect of over 55% in size
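qHTS (up to 57 uM final) was run with 24 h compound exposure of reporter cells at 37 °C. Each well was multiplexed: SteadyGlo luminescence measured ATXN2-luciferase expression after a fluorogenic Gly-Phe-AFC viability readout (25 uM final).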
* = called active by the depositor. Calls come from the whole dose curve; as a rule, active = well fitted curve in the direction sought with a large enough effect; inconclusive = small, poorly fitted or top-dose-only effect, or another doubt; inactive = no such curve, though single readings can be large; an effect the other way counts as inactive or inconclusive. Potency is the fitted concentration of half-maximal effect.

How did COc1ccc(/C=C/c2c([N+](=O)[O-])c(=O)n(C)c(=O)n2C)c(OC)c1 do in these assays?
KB-V1 MDR tox: inactive; ATXN viability: inactive; HT1080 IDH1KD tx: 0%; HT1080-NT tox: 5%; KB-3-1 tox: inactive; ATXN2 expr inh: inconclusive

How did O=C(Nc1ccc[n+](CC(=O)c2cccc3ccccc23)c1)c1ccccc1 do in these assays?
KB-V1 MDR tox: inactive; ATXN viability: inactive; HT1080 IDH1KD tx: inconclusive; HT1080-NT tox: inconclusive; KB-3-1 tox: 23µM*; ATXN2 expr inh: inconclusive

Results for Cc1ccc2nc(SCc3ccc([N+](=O)[O-])cc3)nc(C)c2c1 ?
KB-V1 MDR tox: inactive; ATXN viability: inactive; HT1080 IDH1KD tx: 6%; HT1080-NT tox: 13%; KB-3-1 tox: inconclusive; ATXN2 expr inh: -13%

Results for CCC(C)Nc1nc(N)c([N+](=O)[O-])c(N2CCCCCC2)n1 (stereo not drawn) ?
KB-V1 MDR tox: inactive; ATXN viability: inactive; HT1080 IDH1KD tx: -11%; HT1080-NT tox: -3%; KB-3-1 tox: inactive; ATXN2 expr inh: -27%

What do the screens show for `O=C(Nc1ccc2c(c1)OCCO2)C1CCN(S(=O)(=O)c2ccc(Br)s2)CC1`?
KB-V1 MDR tox: 10µM*; ATXN viability: inactive; HT1080 IDH1KD tx: -2%; HT1080-NT tox: -23%; KB-3-1 tox: inconclusive; ATXN2 expr inh: 10%

What do the screens show for `CCC(Nc1ccc(-c2nc(-c3ccccn3)no2)cc1[N+](=O)[O-])c1ccccc1` (stereo not drawn)?
KB-V1 MDR tox: inactive; ATXN viability: inactive; KB-3-1 tox: inactive; ATXN2 expr inh: 73%

How did CC(C)CN(CCCNC(=O)Cn1ncc2c3ccccc3n(C)c2c1=O)CC(C)C do in these assays?
KB-V1 MDR tox: inactive; ATXN viability: inactive; KB-3-1 tox: inactive; ATXN2 expr inh: 12%

Results for CCCS(=O)(=O)N1CCCC(c2nc(-c3ccc(OC)cc3)no2)C1 (stereo not drawn) ?
KB-V1 MDR tox: 13µM*; ATXN viability: inactive; HT1080 IDH1KD tx: 6%; HT1080-NT tox: 5%; KB-3-1 tox: inactive; ATXN2 expr inh: 3%

Results for CCN(CC)C(=O)n1cnc(-c2ccccc2)c1-c1ccccc1 ?
KB-V1 MDR tox: 21µM*; ATXN viability: inactive; HT1080 IDH1KD tx: 11%; HT1080-NT tox: 12%; KB-3-1 tox: inactive; ATXN2 expr inh: 7%

How did O=C(NCC1CCC2(CCN(Cc3c[nH]c4ccccc34)CC2)O1)C1CCOCC1 (stereo not drawn) do in these assays?
ATXN viability: inactive

What do the screens show for `C=CCOc1c(/C=N\NC(N)=O)cccc1OC`?
KB-V1 MDR tox: inactive; ATXN viability: inactive; HT1080 IDH1KD tx: 2%; HT1080-NT tox: -5%; KB-3-1 tox: inactive

How did Cc1cc(OCC(=O)OC(C)C(=O)NC2CC2)c(C(C)C)cc1Cl (stereo not drawn) do in these assays?
KB-V1 MDR tox: inconclusive; ATXN viability: inconclusive; HT1080 IDH1KD tx: 1%; HT1080-NT tox: 1%; KB-3-1 tox: inactive

Results for O=C(NCc1ccc(F)cc1)c1ccc(CS(=O)(=O)c2ccc(Br)cc2)o1 ?
KB-V1 MDR tox: 13µM*; HT1080 IDH1KD tx: -21%; HT1080-NT tox: -6%; KB-3-1 tox: inactive

Results for Cc1nc2oc3c(NCc4ccccn4)ncnc3c2c2c1COC(C)(C)C2 ?
KB-V1 MDR tox: 2.1µM*; ATXN viability: inactive; HT1080 IDH1KD tx: 1%; HT1080-NT tox: -3%; KB-3-1 tox: inconclusive; ATXN2 expr inh: -11%

How did CN(C)CC/C=C1/c2ccccc2Sc2c(O)cc(Cl)cc21 do in these assays?
KB-V1 MDR tox: 15µM*; ATXN viability: inconclusive; HT1080 IDH1KD tx: 23µM*; HT1080-NT tox: inconclusive; KB-3-1 tox: inconclusive; ATXN2 expr inh: -17%

What do the screens show for `COc1ccc(C)cc1NC(=O)CSc1nnnn1Cc1ccccc1`?
KB-V1 MDR tox: inactive; ATXN viability: inactive; HT1080 IDH1KD tx: 2%; HT1080-NT tox: -2%; KB-3-1 tox: inactive; ATXN2 expr inh: -2%

What do the screens show for `CC(=O)c1ccc(N2CCN(S(=O)(=O)c3ccc4c(c3)CC(C)N4C(C)=O)CC2)cc1` (stereo not drawn)?
KB-V1 MDR tox: 8.2µM*; ATXN viability: inactive; HT1080 IDH1KD tx: inconclusive; HT1080-NT tox: inconclusive; KB-3-1 tox: inconclusive; ATXN2 expr inh: -33%
